{"source": "PubChem BioAssay AID1508642", "about": "(National Center for Advancing Translational Sciences (NCATS), 2021)", "note": "The campaign covered roughly 43,000 compounds. About 200 (0.47%) were called active. Another 12% or so got no clear call; they are omitted. The entries come from a sample that favours actives as a whole. Unmarked numbers belong to inactive results. Calls follow the shape of the dose curve; as a rule, active = well fitted cell-killing curve with a large enough effect; inconclusive = small, poorly fitted or top-dose-only effect, or effect the other way; inactive = flat fitted curve, though single readings scatter. % is scaled to controls: 0 for no effect and ±100 for the full control effect; potency is read from the fitted curve at half-maximal effect.", "data": [{"assay": "Cell viability qHTS assay in S16 Pmp22-F2sN cells; also: nearly all actives have a fitted effect of over 65% in size", "settings": "S16 Pmp22-F2sN Schwann cells (luciferase reporters placed in the Pmp22 gene) viability, CellTiter-Glo, 24 h; series mostly up to 57.5 µM; activity change, negative = cytotoxicity: at the top concentration", "source_text": "Assay Provider: Jim Inglese Ph.D. National Center for Advancing Translational Science, National Institutes of Health, Rockville, MD CMT is a heterogeneous group of neurological disorders that affect approximately 1 in 2,500 people. In particular, the most common form of CMT, CMT1A is genetically linked to the duplication of the PMP22 gene which leads to Schwann cell overexpression, thus manifesting itself as a typical case of dose-sensitive diseases. To identify small molecule compounds that can mediate the expression of PMP22 we developed a phenotypic assay screening strategy by utilizing genome editing techniques to construct Schwann cell lines containing novel reporter technology to monitor the transcriptional or translational regulation of PMP22. For high sensitivity we use a bioluminescent reporter system embedded in the 3' UTR of the PMP22 gene (S16(c9) Pmp22-F2sN) to identify compounds that inhibit gene expression. […] We can further discriminate the effect of all transcriptionally active molecules on PMP22 translation or stability with an assay that incorporates a short NLuc peptide (HiBiT) at the C-terminus of expressed PMP22 (S16(f8) PMP22-HiBiT) allowing alpha complementation and luminescence detection of membrane-associated PMP22 protein. These assays were screened against the NCATS Sytravon Library Collection. Miniaturization of these assays to 1536-well plate format for quantitative high throughput screening (qHTS) yielded rich data sets immediately from the qHTS assay (S16(c9) Pmp22-F2sN), when compared with data from a cell viability assay (Cell TiterGlo) to identify compounds that decreased the output signals through cellular toxicity to streamline the selection process of actives for subsequent characterization using the HiBiT assay (S16(f8) PMP22-HiBiT).\nCell viability assay in S16 Pmp22-F2sN cells PROTOCOL TABLE (format as described by Inglese J, Shamu CE and Guy RK. 2007) SEQUENCE No. (e.g., 1, 2, 3, etc.); […] (e.g., Cells, Incubation, Reagent, etc.); VALUE and DESCRIPTION. 1. Cells. Add 500-1,000 cells in 4 uL in growth media (DMEM High Glucose, No Phenol Red media + 10% heat-inactivated FBS + 1% Pen/Strep supplemented media) per well into Greiner 1536-well white/solid bottom high base, TC-treated plates. 2. Compounds. Library compounds and controls added at 23nL per well, transferred by Pin Tool. 3. Incubation. Incubate plates at 37C, 5% CO2, 95% RH for 24 h. 4. Reagent. Add 3uL CellTiter-Glo per well of Greiner 1536-well plates. 5. Incubation. Incubate plates at room temperature for 15 min., protect from light. 6. Detector. FLuc luminescence measured using CCD-based camera (Viewlux). NOTES (numbers refer to Sequence numbers above; values are from representative experiments) 6. Luminescence Read: Clear filter; Exposure = 1 sec, Gain = High, Speed = Slow, Binning = 2X REFERENCES: 1. Inglese J, Shamu CE and Guy RK, Reporting data from high throughput screening of small molecule libraries, Nature Chemical Biology, 2007, 3(8): 438-441. doi.org/10.1038/nchembio0807-438 2. Yasgar A, Shinn P, Jadhav A, Auld DS, Michael S, Zheng W, Austin CP, Inglese J and Simeonov A, Compound Management for Quantitative High-Throughput Screening. J. Assoc. Lab. Auto., 2008, 13: 79-89. doi: 10.1016/j.jala.2007.12.004", "units": {"activity change, negative = cytotoxicity": "%"}, "values": [{"smiles": "CC1CCN(C(=O)Cn2c(=O)n(-c3ccc(Cl)cc3)c(=O)c3c4c(sc32)CCC4)CC1", "activity change, negative = cytotoxicity": 16.3}, {"smiles": "O=C(NCCCO)C(=O)Nc1c2c(nn1-c1ccc(F)cc1)CSC2", "activity change, negative = cytotoxicity": -15.3}, {"smiles": "COc1ccc(NC(=O)CN2C(=O)COc3ccc(S(=O)(=O)N4CCOCC4)cc32)cc1", "activity change, negative = cytotoxicity": 19.3}, {"smiles": "Cc1ccc2[nH]c3c(=O)n(CC(=O)NC(C)C)ncc3c2c1", "activity change, negative = cytotoxicity": 17.3}, {"smiles": "COc1cccc(CNC(=O)Cn2c(=O)c3cccn3c3ccc(F)cc32)c1OC", "activity change, negative = cytotoxicity": -1.88}, {"smiles": "COc1ccc(NC(=O)c2sc3nc(-c4cc5cccc(OC)c5oc4=O)[nH]c(=O)c3c2C)cc1", "activity change, negative = cytotoxicity": 6.82}, {"smiles": "CCOc1ccc(NC(=O)Cn2cc(C(=O)c3ccc(C)cc3)c(=O)c3cc4c(cc32)OCCO4)cc1", "activity change, negative = cytotoxicity": -0.757}, {"smiles": "Cc1ccccc1NC(=O)Cn1c(=O)n(Cc2ccco2)c(=O)c2ccc(C(=O)NC3CCCC3)cc21", "activity change, negative = cytotoxicity": 7.6}, {"smiles": "COc1ccc(C2c3c(oc4ccccc4c3=O)C(=O)N2Cc2ccc3c(c2)OCO3)cc1", "note": "(stereo not given)", "activity change, negative = cytotoxicity": -4.77}, {"smiles": "Cc1ccc(-c2nc(Cn3c(=O)cc(-c4ccccc4)c4c(C)nn(C)c43)c(C)o2)cc1", "activity change, negative = cytotoxicity": 0.847}, {"smiles": "COc1ccc(Cl)cc1NC(=O)c1sc2nc3c(cc2c1N)CN(C)CC3", "activity change, negative = cytotoxicity": 19.1}, {"smiles": "CCCCS(=O)(=O)c1oc(-c2cccs2)nc1S(=O)(=O)c1ccccc1", "Potency": "2510 nM (active)"}, {"smiles": "Cc1ccc(NC(=O)c2oc3ccccc3c2NC(=O)Cc2cccs2)cc1", "activity change, negative = cytotoxicity": 10.9}, {"smiles": "COc1ccc(C(F)(F)F)cc1NC(=O)c1sc2nc(-c3cccs3)ccc2c1N", "activity change, negative = cytotoxicity": -23.1}, {"smiles": "Cc1ccccc1NC(=O)c1cc2c([nH]c1=O)CC(C)(C)CC2=O", "activity change, negative = cytotoxicity": 10.8}, {"smiles": "Cc1ccc(S(=O)(=O)n2nc(-c3ccc(Cl)cc3)nc2NCc2ccccc2)cc1", "activity change, negative = cytotoxicity": -13.1}, {"smiles": "CCS(=O)(=O)N1CCc2cc(C(=O)N3CCN(c4ccccc4OC)CC3)ccc21", "activity change, negative = cytotoxicity": -23.9}, {"smiles": "COc1c(Cl)cc(Cl)cc1C(=O)Nc1cccc2cccnc12", "activity change, negative = cytotoxicity": 3.69}, {"smiles": "CC(=O)N1CCCc2cc(S(=O)(=O)N3CCCC(C(=O)N4CCN(c5cccc(Cl)c5)CC4)C3)ccc21", "note": "(stereo not given)", "Potency": "25100 nM (active)"}, {"smiles": "Cc1ccc2c(=O)c(C(=O)c3ccc(Cl)cc3)cn(CC(=O)NC3CCCCC3)c2n1", "activity change, negative = cytotoxicity": -1.4}, {"smiles": "CCOc1ccc(C(NC(=O)c2cc(OC)c(OC)c(OC)c2)c2cc(Cl)c3cccnc3c2O)cc1", "note": "(stereo not given)", "Potency": "1780 nM (active)"}, {"smiles": "O=C(CSc1oc(-c2ccc(F)cc2)nc1S(=O)(=O)c1ccc(Br)cc1)NC1CCCCC1", "activity change, negative = cytotoxicity": 2.8}, {"smiles": "Cc1cccc(-n2ncc(C(=O)N3CCc4ccccc4C3)c2C2CCN(C(=O)OC(C)(C)C)CC2)c1", "activity change, negative = cytotoxicity": -9.84}, {"smiles": "O=C(NCC12CC3CC(CC(C3)C1)C2)c1cc2nc(-c3ccccc3)cc(C(F)(F)F)n2n1", "activity change, negative = cytotoxicity": 14.3}, {"smiles": "CCOc1cc(C2C(C(=O)Nc3ccc(OC)cc3)=C(C)Nc3nc(SC)nn32)ccc1O", "note": "(stereo not given)", "activity change, negative = cytotoxicity": -26.7}]}]}
